# Measurements: paper PMC12431657, “Discovery and mechanistic insights of dibenzoylmethane as a broad spectrum inhibitor of coronavirus” (PLOS Pathogens, 2025)
# Test system: HCoV-229E
# Set-up: species or system Huh-7
# Conditions: 24 h, 10 µM; inhibitor
smiles,measurement,value
C=C1C(=O)O[C@@H]2[C@H]3O[C@]3(C)CC/C=C(\C)CC[C@@H]12 [Parthenolide],229E Inhibition rate,24.7
